Only a selection was taken, and the strongest signals are over-represented in it overall.
Experiments:
Assay in all cases: glycan array binding signal (z-score within array); higher = stronger binding
Settings in all cases: glycan notation: IUPAC condensed, linker removed
[1] = target: Gal(b1-4)GlcNAc(b1-3)[Fuc(a1-3)GlcNAc(b1-6)]Gal(b1-4)Glc
Procedure, shortened: (§1)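 Negative Z-scores can be read as non-binding. The Z-score is calculated within each array and then averaged across arrays of one protein sequence at different concentrations or buffers and across linkers. Arrays, 3228 in all, were curated from the Consortium for Functional Glycomics database and kept only where the protein sequence was available.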

[2] = target: Gal3S(b1-4)Glc6S
Procedure, shortened: as §1

[3] = target: Gal3S6S(b1-4)GlcNAc6S
Procedure, shortened: as §1

[4] = target: Gal6S(b1-4)Glc6S
Procedure, shortened: as §1

[5] = target: GalNAc3S(b1-4)GlcNAc3S
Procedure, shortened: as §1

[6] = target: GlcA3S(b1-3)Gal(b1-4)GlcNAc(b1-2)Man
Procedure, shortened: as §1

[7] = target: GlcNAc(b1-2)[GlcNAc(b1-6)]Man(a1-6)[GlcNAc(b1-2)Man(a1-3)]Man(b1-4)GlcNAc(b1-4)[Fuc(a1-6)]GlcNAc
Procedure, shortened: as §1

[8] = target: GlcNAc(b1-3)Gal
Procedure, shortened: as §1

[9] = target: GlcNAc(b1-6)GalNAc
Procedure, shortened: as §1

[10] = target: Kdn(a2-3)Gal(b1-4)[Fuc(a1-3)]GlcNAc
Procedure, shortened: as §1

[11] = target: Kdn(a2-6)Gal(b1-4)GlcNAc
Procedure, shortened: as §1

[12] = target: Man(a1-2)Man(a1-3)[Man(a1-6)]Man(a1-6)[Man(a1-2)Man(a1-3)]Man(b1-4)GlcNAc(b1-4)GlcNAc
Procedure, shortened: as §1

[13] = target: Neu5Ac(a2-3)Gal(b1-3)GlcNAc(b1-2)Man
Procedure, shortened: as §1

[14] = target: Neu5Ac(a2-3)Gal(b1-3)GlcNAc(b1-3)GalNAc
Procedure, shortened: as §1

[15] = target: Neu5Ac(a2-3)Gal(b1-3)GlcNAc6S
Procedure, shortened: as §1

[16] = target: Neu5Ac(a2-3)Gal(b1-3)[Fuc(a1-4)]GlcNAc
Procedure, shortened: as §1

[17] = target: Neu5Ac(a2-3)Gal(b1-3)[Neu5Ac(a2-6)]GlcNAc(b1-3)[Fuc(a1-3)[Gal(b1-4)]GlcNAc(b1-6)]Gal(b1-4)Glc
Procedure, shortened: as §1

[18] = target: Neu5Ac(a2-3)Gal(b1-4)GlcNAc(b1-2)[Neu5Ac(a2-3)Gal(b1-4)GlcNAc(b1-4)]Man(a1-3)[GlcNAc(b1-4)][Neu5Ac(a2-3)Gal(b1-4)GlcNAc(b1-2)[Neu5Ac(a2-3)Gal(b1-4)GlcNAc(b1-6)]Man(a1-6)]Man(b1-4)GlcNAc(b1-4)GlcNAc
Procedure, shortened: as §1

[19] = target: Neu5Ac(a2-3)Gal(b1-4)GlcNAc(b1-3)Gal(b1-4)GlcNAc(b1-3)[Neu5Ac(a2-3)Gal(b1-4)GlcNAc(b1-3)Gal(b1-4)GlcNAc(b1-6)]GalNAc
Procedure, shortened: as §1

[20] = target: Neu5Ac(a2-3)Gal(b1-4)[Fuc(a1-3)]GlcNAc(b1-6)[Gal(b1-3)]GalNAc
Procedure, shortened: as §1

[21] = target: Neu5Ac(a2-3)Gal6S(b1-4)[Fuc(a1-3)]GlcNAc
Procedure, shortened: as §1

[22] = target: Neu5Ac(a2-6)Gal(b1-4)GlcNAc(b1-2)Man(a1-3)[Neu5Ac(a2-6)Gal(b1-4)GlcNAc(b1-2)Man(a1-6)]Man(b1-4)GlcNAc(b1-4)GlcNAc
Procedure, shortened: as §1

[23] = target: Neu5Ac(a2-6)Gal(b1-4)GlcNAc(b1-2)Man(a1-6)Man(b1-4)GlcNAc(b1-4)GlcNAc
Procedure, shortened: as §1

[24] = target: Neu5Ac(a2-6)Gal(b1-4)GlcNAc(b1-2)Man(a1-6)[Man(a1-3)]Man(b1-4)GlcNAc(b1-4)GlcNAc
Procedure, shortened: as §1

[25] = target: Neu5Ac(a2-6)Gal(b1-4)GlcNAc(b1-3)Gal(b1-4)GlcNAc(b1-3)Gal(b1-4)GlcNAc(b1-2)Man(a1-3)[Neu5Ac(a2-6)Gal(b1-4)GlcNAc(b1-3)Gal(b1-4)GlcNAc(b1-3)Gal(b1-4)GlcNAc(b1-2)Man(a1-6)]GalNAc
Procedure, shortened: as §1

[26] = target: Neu5Ac(a2-6)Gal(b1-4)GlcNAc(b1-6)GalNAc
Procedure, shortened: as §1

[27] = target: Neu5Ac(a2-6)GlcNAc(b1-4)GlcNAc(b1-4)GlcNAc
Procedure, shortened: as §1

[28] = target: Neu5Ac(a2-8)Neu5Ac
Procedure, shortened: as §1

[29] = target: Neu5Ac(a2-8)Neu5Ac(a2-8)Neu5Ac(a2-3)[GalNAc(b1-4)]Gal(b1-4)Glc
Procedure, shortened: as §1

B1: Pbx2CASH domain (Cryptococcus neoformans) (protein)
chain: GIPGPNRLYRLSGPIIFTAADQEIATYGYPTGSERAVLRVEGRNTATAIQGDCRRCARVSVKNLVVDGNRKKLGRMRDFQLATGLVVLGGNEGQSIQNSWIKNPRGFTAIHIREGDKLQCSGARVEKNEIGPVGEEYDPEKDGDDPEMSPLGRPLADGVSIACRDSFIRDNTFRDNTDAAIVVYCSPGTLIHA
[1]
  glycan array binding signal (z-score): -0.704
[2]
  glycan array binding signal (z-score): 0.057
[3]
  glycan array binding signal (z-score): 1.44
[4]
  glycan array binding signal (z-score): 3.18
[5]
  glycan array binding signal (z-score): -0.15
[6]
  glycan array binding signal (z-score): 2.57
[7]
  glycan array binding signal (z-score): -0.071
[8]
  glycan array binding signal (z-score): -0.697
[9]
  glycan array binding signal (z-score): -0.438
[10]
  glycan array binding signal (z-score): 0.079
[11]
  glycan array binding signal (z-score): -0.478
[12]
  glycan array binding signal (z-score): -0.457
[13]
  glycan array binding signal (z-score): 3.35
[14]
  glycan array binding signal (z-score): 0.011
[15]
  glycan array binding signal (z-score): -0.247
[16]
  glycan array binding signal (z-score): -0.813
[17]
  glycan array binding signal (z-score): -0.803
[18]
  glycan array binding signal (z-score): 0.012
[19]
  glycan array binding signal (z-score): 0.079
[20]
  glycan array binding signal (z-score): 0.909
[21]
  glycan array binding signal (z-score): -0.748
[22]
  glycan array binding signal (z-score): -0.301
[23]
  glycan array binding signal (z-score): 1.6
[24]
  glycan array binding signal (z-score): 2.48
[25]
  glycan array binding signal (z-score): 4.62
[26]
  glycan array binding signal (z-score): 1.05
[27]
  glycan array binding signal (z-score): -0.208
[28]
  glycan array binding signal (z-score): -0.046
[29]
  glycan array binding signal (z-score): 3.58

From the supplement of paper PMC8728848
